MBD2 DNA inh: MBD2-methylated oligo binding inhibition; inhibition, % at 4.4 µM; Q9UBB5; TR-FRET, MBD2 binding to methylated oligonucleotide; 0.31% of 370,000 active; in the data active = inhibition above about 13%
LEDGF integ inh: blocks HIV-1 LEDGF/p75-dependent DNA integration | TR-FRET IN-LEDGF/p75 DNA integration, Eu/Cy5 | inhibition, % at 3.7 µM | 0.64% of 370,000 active | AID 743269;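 active = inhibition above the screen-wide mean plus 3 SD, cut at about 13% in these data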;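 note: signal is the Cy5 over europium emission ratio at 671 and 618 nm; 0% = plate median of compound wells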
UHRF1 MBD2 ctr: human UHRF1 methylated DNA binding inhibitors; Q96T88; UHRF1 binding to methylated oligo, TR-FRET; inhibition, % at 4.4 µM; 0.75% of 370,000 active; AID 687016; in the data active = inhibition above about 21%;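 note: UHRF1 SRA domain binding a hemimethylated CpG hairpin DNA probe; 0% = median of test compound wells and 100% = reference inhibitor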
CASP6 VEID inh: inhibitors of human caspase-6. P55212. purified caspase-6, Z-VEID-R110 cleavage fluorescence. inhibition, % at 12.5 µM. 0.53% of 350,000 active. AID 686996;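 active = mean inhibition across replicates at least about 35%, with every replicate also reaching that limit, limit read from the data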;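 note: 0% = median of neutral control wells and 100% = no fluorescence left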
Target sequence (P55212 24-179 limits assumed): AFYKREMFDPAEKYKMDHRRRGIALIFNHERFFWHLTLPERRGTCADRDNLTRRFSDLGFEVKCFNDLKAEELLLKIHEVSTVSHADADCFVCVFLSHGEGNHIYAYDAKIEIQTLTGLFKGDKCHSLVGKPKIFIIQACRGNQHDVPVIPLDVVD
Target sequence (P55212 194-293 limits assumed): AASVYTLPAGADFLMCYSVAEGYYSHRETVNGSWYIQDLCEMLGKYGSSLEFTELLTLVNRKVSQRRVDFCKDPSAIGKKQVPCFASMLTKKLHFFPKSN
* hit, by the source's call; nt = no result shown; ! = a repeat was not active. Only some compounds are listed: those with a hit (about 1.4% of all), similar ones and a draw of the others.

SMILES	MBD2 DNA inh	LEDGF integ inh	UHRF1 MBD2 ctr	CASP6 VEID inh
CC(=O)Nc1cc(-c2ccc(N3CCN(C)CC3)cc2)cn2c(-c3ccc(S(C)(=O)=O)cc3)cnc12	2	1	25*	-24
COc1cc2c(c(OC)c1OC)-c1ccc(NC(=O)c3ccc(F)cc3)c(=O)cc1[C@@H](NC(C)=O)CC2	8	7	21*	nt
CCOC(=O)c1ccc(NC(=O)C(=O)NCc2ccco2)cc1	1	3	24*	0
CC(=O)Nc1ccc(NC(=O)C(C)OC(=O)CNS(=O)(=O)c2cccc(Cl)c2)cc1 (configuration not stated)	0	-4	52*	0
COc1ccccc1NC(=O)N1CCN(c2ccc3nncn3n2)CC1	7	1	24*	-2
O=C(N/N=C/c1cn(Cc2cccc(F)c2)c2ccccc12)c1cc(O)cc(O)c1	27*	39*	66*	57*
COc1cc(/C=C2\CC/C(=C\c3cc(OC)c(O)c(OC)c3)C2=O)cc(OC)c1O	1	34*	-3	49*
COc1ccc(/C=N/OCC(=O)N=Nc2c(O)[nH]c3ccc(Br)cc23)cc1	6	0	21*	-3
CN(CC(=O)Nc1ccccc1Cl)C(=O)c1cccc(-n2cccc2)c1	1	2	-1	0
CCCNC(=O)N1CC(=O)N2[C@H](C1)[C@@H](c1ccc(-c3cccc(C)c3)cc1)[C@@H]2CO	nt	nt	nt	-1
O=C(CC[C@H]1O[C@@H](n2cnc3c(NC(=O)c4ccccc4)ncnc32)[C@H](O)[C@@H]1O)NCC(c1ccccc1)c1ccccc1	1	-3	0	1
Cc1ccc(Cc2c(C(C)(C)C)nc3ccc(Br)cn23)cc1	7	2	23*	6
COc1ccc(/C(O)=C2\C(=O)C(=O)N(CC3CCCO3)C2c2cc(OC)ccc2OC)cc1 (configuration not stated)	-1	1	-3	-1
N#C/C(=C/c1cccn1-c1cccc(C(=O)O)c1)c1ccc(F)cc1	0	2	1	70*
CSc1ccc(NC(=O)Nc2ccc(C(=O)NCC(=O)O)cc2)cc1	3	-1	4	52*
O=C(CCN1CCCCC1)N[C@@H]1CC[C@H](CC(=O)N2CCC(Cc3ccccc3)CC2)O[C@@H]1CO	nt	nt	nt	-1
CC(C)(C)S(=O)N1Cc2cc(C(=O)N3CCc4ccccc4C3)nc(-c3cccc(-c4cccnc4)c3)c2[C@@H]1CCO (some centres not stated)	-11	-3	-8	42*
Cc1ccc(NS(=O)(=O)c2ccc(Br)s2)nc1	-6	-2	-2	37*
CSc1ccc(C=NNc2ccc(S(=O)(=O)Nc3ccccc3C(=O)O)cc2[N+](=O)[O-])cc1	4	2	1	41*
Cc1noc(C)c1S(=O)(=O)Nc1ccc2c(c1)C(=O)N([C@@H](C)CO)C[C@H](C)[C@@H](CN(C)S(=O)(=O)c1ccc(Cl)cc1)OCCCC[C@@H](C)O2	nt	nt	nt	2
Cc1nc(S/C(=C/c2ccc(-c3cc(Cl)ccc3C)o2)C(=O)O)n[nH]1	-4	1	-3	1
O=c1[nH]c(SCc2nc3ccccc3c(=O)n2-c2ccccc2)nc2ccccc12	-7	3	35*	nt
C[C@@H](O)C#Cc1cnc2c(c1)C(=O)N([C@@H](C)CO)C[C@H](C)[C@H](CN(C)Cc1cccc(F)c1)O2	nt	nt	nt	0
O=C(CCN1C(=O)/C(=C/c2ccccc2)SC1=S)NC1CCS(=O)(=O)C1 (configuration not stated)	-2	1	-3	-2
O=C1/C(=C\c2ccco2)SC(=S)N1c1ccc(O)cc1	8	11	5	38*
SMILES	MBD2 DNA inh	LEDGF integ inh	UHRF1 MBD2 ctr	CASP6 VEID inh
CS(=O)(=O)Nc1ccc2c(c1)[C@H]1C[C@@H](CC(=O)NCc3ccccc3F)O[C@H](CO)[C@H]1O2	nt	nt	nt	1
CN1CC2([N+](=O)[O-])CC=C(Oc3ccccc3)C([N+](=O)[O-])(C1)C2 (configuration not stated)	-2	-2	0	nt
COc1ccc(S(=O)(=O)N(C)C[C@@H]2OCCCC[C@@H](C)Oc3ccc(NC(=O)c4ccncc4)cc3C(=O)N([C@H](C)CO)C[C@@H]2C)cc1	nt	nt	nt	2
Cc1ccccc1S(=O)(=O)N1CC[C@@H]2[C@H]1c1cc(-c3cccc(F)c3)ccc1N[C@@H]2CO	nt	nt	nt	-2
CC(=O)Nc1ccc(Sc2ccccc2C(=O)O)cn1	12	1	21*	7
CCOc1ccc(C(=O)N/N=C/c2ccc(-c3ccc(S(=O)(=O)Nc4ncccn4)cc3)o2)cc1	-1	1	5	nt
O=C(CSc1ccc2c(c1)OCCO2)NCc1ccccc1	-1	1	7	38*
Nc1ccc(C(=O)N/N=C/c2cn(Cc3ccc(F)cc3)c3ccccc23)cc1	4	-5	-3	73*
C/C(=N\NC(=O)c1nc2ccccn2c1C)c1ccc2c(c1)OCO2	-1	-2	-2	nt
CCOc1ccc(-n2nnc3c(=O)n(C/C=C/c4ccccc4)cnc32)cc1	-1	1	23*	1
C[C@H](CO)N1C[C@H](C)[C@H](CN(C)C(=O)C2CCCCC2)Oc2ncc(-c3cccc(F)c3)cc2C1=O	nt	nt	nt	0
NC(Cc1c[nH]c2ccccc12)C(=O)NCc1ccccc1 (configuration not stated)	-2	7	25*	-1
COc1cccc2c1-c1c(O)cccc1C2=O	-10	4	-7	2
O=C(NCC1CCCCC1)[C@H]1[C@H](CO)[C@H]2Cn3c(cccc3=O)[C@H]2N1Cc1ccccn1	nt	nt	nt	-4
O=C1C=CC(=O)N1c1ccccc1N1C(=O)C=CC1=O	3	8	0	-2
CCOC(=O)[C@H]1[C@H]2COc3ccc(Cl)cc3[C@@H]2N2C(=O)CN(Cc3ccc(OC)cc3)C(=O)[C@@]12C	-4	0	-1	1
Cc1noc(C)c1NC(=O)Nc1ccc2c(c1)CC(=O)N([C@@H](C)CO)C[C@@H](C)[C@@H](CN(C)CC1CCCCC1)O2	nt	nt	nt	-1
C[C@@H]1CCCCO[C@H](CN(C)S(=O)(=O)c2cccs2)[C@@H](C)CN([C@H](C)CO)C(=O)c2cc(NS(=O)(=O)c3ccccc3)ccc2O1	nt	nt	nt	-2
CCCC(=O)N/C(N)=N/c1nc(C)c2ccccc2n1	-1	-3	34*	1
COc1cccc(C#Cc2ccc([C@@H]3[C@H]4CN(C(=O)Cc5cccnc5)CC(=O)N4[C@H]3CO)cc2)c1	nt	nt	nt	5
CO[C@H]1CN(C)C(=O)c2cc(NS(C)(=O)=O)ccc2OC[C@@H](C)N(CC2CC2)C[C@H]1C	nt	nt	nt	1
O=c1c(O[C@H]2O[C@@H](CO)[C@H](O)[C@@H](O)[C@@H]2O)c(-c2ccc(O)cc2)oc2cc(O)cc(O)c12	4	-3	0	23
COc1ccc(-n2c(C)cc(/C=C/c3nc(O)c([N+](=O)[O-])c(=O)[nH]3)c2C)cc1	0	3	-1	62*
CCOC(=O)C1CCCN(C(=O)c2c(-c3ccccc3Cl)noc2C)C1 (configuration not stated)	-1	-1	-1	nt
Cc1ccc(N2C(=O)c3ccccc3C2Nc2ccc(S(=O)(=O)N3CCCCC3)cc2)nc1 (configuration not stated)	-4	4	77*	-3
COC(=O)c1sccc1NC(=O)Nc1ccccc1C	1	-1	-1	-5
COC(=O)c1ccc(=O)n(CC(=O)c2ccc(Cl)cc2)c1	3	1	27*	-1

Assay outcomes (PubChem BioAssay)
